Records with an inconclusive call do not appear. Some structures have more than one record in an assay (separate samples or runs), and their calls can disagree. Calls of active or inactive are those of the source. How the source made its calls, unless noted: active means hit-call score of the fitted dose curve at least 0.9, where 1 is the maximum; inconclusive means response in the unintended direction; inactive means score below 0.9.
biological target: Estrogen receptor (Homo sapiens) (UniProt P03372); test: CCTE_Deisenroth_AIME_384WELL_LUC_Inactive: CCTE's 384-well Estrogen Receptor Transactivation Assay without AIME metabolic competence (ERTA luciferase; metabolism negative), Deisenroth Lab (AID 2284038);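 further: VM7Luc4E2 breast cells given medium preincubated 2 h with S9-free microspheres; hits raise estrogen receptor luciferase signal so potencies reflect agonists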
In short: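 VM7Luc4E2 ER transactivation, luciferase bioluminescence after 24 h, using medium pre-incubated 2 h with S9-free alginate microspheres. Concentrations 0.002–200 uM; gain of signal fitted relative to 17beta-estradiol.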

Chain of Estrogen receptor (Homo sapiens) (P03372 whole entry, looked up): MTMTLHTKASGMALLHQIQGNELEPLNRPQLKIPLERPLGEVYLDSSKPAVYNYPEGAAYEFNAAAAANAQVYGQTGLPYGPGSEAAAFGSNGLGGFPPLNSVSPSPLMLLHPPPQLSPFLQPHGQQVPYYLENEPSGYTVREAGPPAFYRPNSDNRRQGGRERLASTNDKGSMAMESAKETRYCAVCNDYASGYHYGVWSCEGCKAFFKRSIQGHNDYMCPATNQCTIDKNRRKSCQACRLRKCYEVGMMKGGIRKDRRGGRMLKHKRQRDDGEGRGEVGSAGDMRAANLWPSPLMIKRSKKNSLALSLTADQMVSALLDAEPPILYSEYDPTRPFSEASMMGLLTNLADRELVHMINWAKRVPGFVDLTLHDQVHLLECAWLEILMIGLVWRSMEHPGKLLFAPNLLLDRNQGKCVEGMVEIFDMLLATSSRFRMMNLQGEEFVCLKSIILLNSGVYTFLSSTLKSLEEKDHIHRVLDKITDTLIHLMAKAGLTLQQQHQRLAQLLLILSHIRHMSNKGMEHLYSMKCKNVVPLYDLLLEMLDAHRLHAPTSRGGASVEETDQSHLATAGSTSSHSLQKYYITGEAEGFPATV

Compound	outcome	AC50
O=S(=O)(O)C(F)(F)C(F)(F)C(F)(F)C(F)(F)C(F)(F)C(F)(F)F	inactive	
C[C@]12CCC(=O)C=C1CC[C@@H]1[C@@H]2CC[C@]2(C)C(=O)CC[C@@H]12	inactive	
Clc1ccc(C(Cl)(Cl)Cl)cc1	inactive	
Nc1ccc(-c2ccc(N)cc2)cc1	inactive	
Cc1cc(-c2ccc(N)c(C)c2)ccc1N		15.2 µM (active)
OCC(O)CO	inactive	0.000417 µM (active)
C=CC(=O)NCNC(=O)C=C	inactive	
Cc1cccc([N+](=O)[O-])c1	inactive	
CCC(C)(c1ccc(O)cc1)c1ccc(O)cc1		0.206 µM (active)
CCC(=O)O[C@H]1CC[C@H]2[C@@H]3CCC4=CC(=O)CC[C@]4(C)[C@H]3CC[C@]12C	inactive	
c1cc2ccc3cccc4ccc(c1)c2c34	inactive	
CCCN(CCC)N=O	inactive	
Clc1ccc(Cl)cc1	inactive	
O=C(N[C@H]1CN2CCC1CC2)c1cc2ccoc2cn1	inactive	
c1ccc(-c2ccccc2)cc1	inactive	
CCCCCCCCCc1ccc(O)cc1		24.5 µM (active)
Cc1cc2c3c(c1)C(c1ccccc1)=N[C@@H](NC(=O)c1ccncc1)C(=O)N3CC2	inactive	
ClC1=C(Cl)[C@]2(Cl)[C@@H]3[C@H]4C[C@H]([C@@H]5O[C@H]45)[C@@H]3[C@@]1(Cl)C2(Cl)Cl	inactive	
C1CC2OC2CC1C1CO1 (stereo not drawn)	inactive	
CCOCCOC(C)=O	inactive	
Cc1ccccc1O	inactive	

system: not listed separately; test: CCTE_Deisenroth_AIME_384WELL_CTox_Inactive: Cytotoxicity Assessment (CTOX) in CCTE's 384-well Estrogen Receptor Transactivation Assay without AIME metabolic competence (metabolism negative), Deisenroth Lab (AID 2284039);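 further: cell viability via live-cell protease substrate cleaved to fluorescent probe; cells exposed 24 h to medium preincubated 2 h with alginate-water beads without S9; loss of fluorescence signal means loss of viability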
In short: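 Fluorescence from a live-cell protease substrate, read after 24 h in VM7Luc4E2 cells, indicated viability. Test medium came from a 2 h AIME step without hepatic S9 (alginate-water microspheres); concentrations spanned 0.002 - 200 uM, single technical replicate per run.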

Compound	outcome	AC50
O=S(=O)(O)C(F)(F)C(F)(F)C(F)(F)C(F)(F)C(F)(F)C(F)(F)F	inactive	
C[C@]12CCC(=O)C=C1CC[C@@H]1[C@@H]2CC[C@]2(C)C(=O)CC[C@@H]12	inactive	
Clc1ccc(C(Cl)(Cl)Cl)cc1	inactive	
Nc1ccc(-c2ccc(N)cc2)cc1	inactive	
Cc1cc(-c2ccc(N)c(C)c2)ccc1N	inactive	
OCC(O)CO	inactive	
C=CC(=O)NCNC(=O)C=C		19.8 µM (active)
Cc1cccc([N+](=O)[O-])c1	inactive	
CCC(C)(c1ccc(O)cc1)c1ccc(O)cc1		189 µM (active)
CCC(=O)O[C@H]1CC[C@H]2[C@@H]3CCC4=CC(=O)CC[C@]4(C)[C@H]3CC[C@]12C	inactive	
c1cc2ccc3cccc4ccc(c1)c2c34		0.0782 µM (active)
CCCN(CCC)N=O	inactive	
Clc1ccc(Cl)cc1	inactive	
O=C(N[C@H]1CN2CCC1CC2)c1cc2ccoc2cn1	inactive	
c1ccc(-c2ccccc2)cc1	inactive	
CCCCCCCCCc1ccc(O)cc1		146 µM (active)
Cc1cc2c3c(c1)C(c1ccccc1)=N[C@@H](NC(=O)c1ccncc1)C(=O)N3CC2	inactive	
ClC1=C(Cl)[C@]2(Cl)[C@@H]3[C@H]4C[C@H]([C@@H]5O[C@H]45)[C@@H]3[C@@]1(Cl)C2(Cl)Cl	inactive	
C1CC2OC2CC1C1CO1 (stereo not drawn)	inactive	
CCOCCOC(C)=O	inactive	
Cc1ccccc1O	inactive	

system: not listed separately; test: CCTE_Shafer_MEA_dev_active_electrodes_number: CCTE's Neural Network Formation Assay for Number of Active Electrodes, Shafer Lab (AID 2284040);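 on AC50: potency for loss of active electrodes versus DMSO so lower counts are hits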
In short: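 Counts electrodes per well firing at least 5 spikes/min, recorded on days 5, 7, 9 and 12 in rat cortical cultures dosed continuously from plating (treatment refreshed DIV 5, 9). Value is the area under the curve over recordings, fitted downward relative to DMSO.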

Compound	AC50	outcome
O=S(=O)(O)C(F)(F)C(F)(F)C(F)(F)C(F)(F)C(F)(F)C(F)(F)F	3.97 µM (active)	inactive
CCC(C)(c1ccc(O)cc1)c1ccc(O)cc1	4.56 µM (active)	
c1cc2ccc3cccc4ccc(c1)c2c34		inactive
ClC1=C(Cl)[C@]2(Cl)[C@@H]3[C@H]4C[C@H]([C@@H]5O[C@H]45)[C@@H]3[C@@]1(Cl)C2(Cl)Cl		inactive

biological target: Estrogen receptor (Homo sapiens) (UniProt P03372); test: CCTE_Deisenroth_AIME_384WELL_LUC_Shift: CCTE's 384-well Estrogen Receptor Transactivation Assay with AIME metabolic competence data shift (ERTA luciferase; difference in metabolism positive and negative), Deisenroth Lab (AID 2284041; active means hit-call score of the fitted dose curve at least 0.9, where 1 is the maximum; inactive means score below 0.9;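 further: shift is response with S9 minus without S9 so positive means metabolism raised ER signal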)
In short: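 Chemicals (0.002–200 uM, 10 points) pre-incubated 2 h with alginate-encapsulated induced male Sprague Dawley rat liver S9 or S9-free, then medium applied 24 h to VM7Luc4E2 cells; luciferase. Endpoint is per-concentration difference, S9-positive minus negative.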

Compound	outcome	AC50
O=S(=O)(O)C(F)(F)C(F)(F)C(F)(F)C(F)(F)C(F)(F)C(F)(F)F	inactive	
C[C@]12CCC(=O)C=C1CC[C@@H]1[C@@H]2CC[C@]2(C)C(=O)CC[C@@H]12	inactive	
Clc1ccc(C(Cl)(Cl)Cl)cc1	inactive	
Nc1ccc(-c2ccc(N)cc2)cc1	inactive	
Cc1cc(-c2ccc(N)c(C)c2)ccc1N	inactive	
OCC(O)CO	inactive	0.00051 µM (active)
C=CC(=O)NCNC(=O)C=C	inactive	
Cc1cccc([N+](=O)[O-])c1	inactive	
CCC(C)(c1ccc(O)cc1)c1ccc(O)cc1		0.107 µM (active)
CCC(=O)O[C@H]1CC[C@H]2[C@@H]3CCC4=CC(=O)CC[C@]4(C)[C@H]3CC[C@]12C	inactive	
c1cc2ccc3cccc4ccc(c1)c2c34	inactive	
CCCN(CCC)N=O	inactive	
Clc1ccc(Cl)cc1	inactive	
O=C(N[C@H]1CN2CCC1CC2)c1cc2ccoc2cn1	inactive	
c1ccc(-c2ccccc2)cc1		80.7 µM (active)
CCCCCCCCCc1ccc(O)cc1		31.4 µM (active)
Cc1cc2c3c(c1)C(c1ccccc1)=N[C@@H](NC(=O)c1ccncc1)C(=O)N3CC2	inactive	
ClC1=C(Cl)[C@]2(Cl)[C@@H]3[C@H]4C[C@H]([C@@H]5O[C@H]45)[C@@H]3[C@@]1(Cl)C2(Cl)Cl		1.75 µM (active)
C1CC2OC2CC1C1CO1 (stereo not drawn)	inactive	
CCOCCOC(C)=O	inactive	

system: not listed separately; test: CCTE_Shafer_MEA_dev_burst_rate: CCTE's Neural Network Formation Assay for Burst Rate, Shafer Lab (AID 2284042; active means hit-call score of the fitted dose curve at least 0.9, where 1 is the maximum; inactive means score below 0.9)
In short: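 Developmental network assay measuring how 12-day exposure of rat cortical neuron cultures alters bursting on extracellular MEA recordings. Values are AUC of well-mean burst rate across four recording days, relative to DMSO vehicle.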

Compound	outcome
O=S(=O)(O)C(F)(F)C(F)(F)C(F)(F)C(F)(F)C(F)(F)C(F)(F)F	inactive
CCC(C)(c1ccc(O)cc1)c1ccc(O)cc1	inactive
c1cc2ccc3cccc4ccc(c1)c2c34	inactive
ClC1=C(Cl)[C@]2(Cl)[C@@H]3[C@H]4C[C@H]([C@@H]5O[C@H]45)[C@@H]3[C@@]1(Cl)C2(Cl)Cl	inactive

Source: PubChem BioAssay (EPA / NIEHS)
